Test results reported in the supplement of paper PMC10849652.
The full data set covers some 7,900 targets. This sample favours those with a hit. About 0.6% of all pairs of compound and target were hits.

Key:
Assay in all cases: log2 fold change, soluble protein after heating vs DMSO (PISA); higher = thermal stabilisation; K562 cells, 10 uM, 30 min; active = over 0.2 and 3.5 SD of the protein, either way, in both replicates (recomputed)
[1] = compound: COC1=CC=C(C=C1)CN2C=CC3=C2C=C(C=C3)C(=O)NO
Method in brief: (§1)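 Soluble protein was quantified by TMTpro 16plex LC-MS/MS after channel sums were equalised. It was obtained as the supernatant after 21,000xg for 90 min from pooled aliquots of K562 cells (2×10^6 cells/mL, 10 μM compound, 30 min) heated for 3 min across 48°C-58°C and extracted in PBS with 0.5% NP-40 at 4°C. Thermal stability values are relative to control samples and come from duplicates. They are given as log2 fold changes.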

filanesib = compound: CON(C)C(=O)N1N=C(c2cc(F)ccc2F)S[C@@]1(CCCN)c1ccccc1 [filanesib]
Method in brief: as §1

zotarolimus = compound: CO[C@H]1C[C@@H]2CC[C@@H](C)[C@@](O)(O2)C(=O)C(=O)N2CCCC[C@H]2C(=O)O[C@H]([C@H](C)C[C@@H]2CC[C@H](n3cnnn3)[C@H](OC)C2)CC(=O)[C@H](C)/C=C(\C)[C@@H](O)[C@@H](OC)C(=O)[C@H](C)C[C@H](C)/C=C/C=C/C=C/1C [zotarolimus]
Method in brief: as §1

idasanutlin = compound: COc1cc(C(=O)O)ccc1NC(=O)[C@@H]1N[C@@H](CC(C)(C)C)[C@](C#N)(c2ccc(Cl)cc2F)[C@H]1c1cccc(Cl)c1F [idasanutlin]
Method in brief: as §1

alisertib = compound: COc1cc(Nc2ncc3c(n2)-c2ccc(Cl)cc2C(c2c(F)cccc2OC)=NC3)ccc1C(=O)O [alisertib]
Method in brief: as §1

[2] = compound: COc1cc2nc(-c3cc(F)ccc3O)nc(N[C@@H]3CNC[C@H]3C(C)(C)O)c2cc1OC
Method in brief: as §1

gefitinib = compound: COc1cc2ncnc(Nc3ccc(F)c(Cl)c3)c2cc1OCCCN1CCOCC1 [gefitinib]
Method in brief: as §1

[3] = compound: COc1cccc2cc(-c3nc([C@H]4CC[C@H](C(=O)O)CC4)n4ncnc(N)c34)[nH]c12
Method in brief: as §1

lapatinib = compound: CS(=O)(=O)CCNCc1ccc(-c2ccc3ncnc(Nc4ccc(OCc5cccc(F)c5)c(Cl)c4)c3c2)o1 [lapatinib]
Method in brief: as §1

pictilisib = compound: CS(=O)(=O)N1CCN(Cc2cc3nc(-c4cccc5[nH]ncc45)nc(N4CCOCC4)c3s2)CC1 [pictilisib]
Method in brief: as §1

[4] = compound: CS(=O)(=O)c1ccc(-c2cnc(N)c(C(=O)Nc3ccccc3)n2)cc1
Method in brief: as §1

crizotinib = compound: C[C@@H](Oc1cc(-c2cnn(C3CCNCC3)c2)cnc1N)c1c(Cl)ccc(F)c1Cl [crizotinib]
Method in brief: as §1

[5] = compound: C[C@@H]1COCCN1C2=NC(=NC(=C2)C3(CC3)S(=O)(=O)C)C4=C5C=CNC5=CC=C4
Method in brief: as §1

[6] = compound: C[C@H](C1=CC=C(C=C1)C(=O)NC2=C3C=CNC3=NC=C2)N
Method in brief: as §1

duvelisib = compound: C[C@H](Nc1ncnc2nc[nH]c12)c1cc2cccc(Cl)c2c(=O)n1-c1ccccc1 [duvelisib]
Method in brief: as §1

gandotinib = compound: Cc1cc(Nc2cc(CN3CCOCC3)c3nc(C)c(Cc4ccc(Cl)cc4F)n3n2)n[nH]1 [gandotinib]
Method in brief: as §1

tozasertib = compound: Cc1cc(Nc2cc(N3CCN(C)CC3)nc(Sc3ccc(NC(=O)C4CC4)cc3)n2)n[nH]1 [tozasertib]
Method in brief: as §1

[7] = compound: Cc1cc(SCc2sc(-c3ccc(C(F)(F)F)cc3)nc2C)ccc1OCC(=O)O
Method in brief: as §1

doramapimod = compound: Cc1ccc(-n2nc(C(C)(C)C)cc2NC(=O)Nc2ccc(OCCN3CCOCC3)c3ccccc23)cc1 [doramapimod]
Method in brief: as §1

ispinesib = compound: Cc1ccc(C(=O)N(CCCN)[C@@H](c2nc3cc(Cl)ccc3c(=O)n2Cc2ccccc2)C(C)C)cc1 [ispinesib]
Method in brief: as §1

Measured: log2 fold change

KIF11 (UniProt P52732)
UniProt P52732, sequence (P52732 whole entry, looked up): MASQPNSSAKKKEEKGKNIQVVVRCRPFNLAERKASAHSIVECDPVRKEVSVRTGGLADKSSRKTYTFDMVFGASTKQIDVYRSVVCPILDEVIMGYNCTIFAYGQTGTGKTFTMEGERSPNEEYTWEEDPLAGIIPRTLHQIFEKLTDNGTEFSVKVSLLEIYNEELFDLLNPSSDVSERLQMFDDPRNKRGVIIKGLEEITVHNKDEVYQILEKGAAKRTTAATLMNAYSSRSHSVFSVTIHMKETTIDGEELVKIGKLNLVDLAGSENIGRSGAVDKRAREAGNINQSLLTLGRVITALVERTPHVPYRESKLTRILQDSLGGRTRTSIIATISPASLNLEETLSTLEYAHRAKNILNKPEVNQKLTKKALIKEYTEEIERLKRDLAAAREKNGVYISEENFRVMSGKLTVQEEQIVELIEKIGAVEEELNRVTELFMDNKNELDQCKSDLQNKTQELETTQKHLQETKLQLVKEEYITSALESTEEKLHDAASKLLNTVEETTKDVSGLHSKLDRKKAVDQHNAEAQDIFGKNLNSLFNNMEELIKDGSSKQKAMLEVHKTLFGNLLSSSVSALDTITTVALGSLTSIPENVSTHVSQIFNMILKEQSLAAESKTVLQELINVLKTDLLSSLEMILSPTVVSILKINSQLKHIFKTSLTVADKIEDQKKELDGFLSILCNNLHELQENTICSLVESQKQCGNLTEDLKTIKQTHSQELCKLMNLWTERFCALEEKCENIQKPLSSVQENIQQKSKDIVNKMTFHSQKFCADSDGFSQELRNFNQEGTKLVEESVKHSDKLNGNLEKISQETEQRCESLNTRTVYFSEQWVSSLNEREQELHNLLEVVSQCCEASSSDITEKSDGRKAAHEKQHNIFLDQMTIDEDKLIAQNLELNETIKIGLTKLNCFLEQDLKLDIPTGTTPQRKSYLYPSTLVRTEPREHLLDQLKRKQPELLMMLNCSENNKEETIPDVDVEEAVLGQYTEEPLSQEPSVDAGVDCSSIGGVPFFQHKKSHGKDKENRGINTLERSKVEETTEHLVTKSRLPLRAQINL
active: filanesib 1.1 | ispinesib 0.761
inactive: [1] -0.004 | zotarolimus 0.074 | idasanutlin 0.026 | alisertib 0.011 | [2] 0.043 | gefitinib -0.002 | [3] -0.063 | lapatinib -0.018 | pictilisib 0.046 | [4] 0.034 | crizotinib -0.091 | [5] -0.029 | [6] 0.207 | duvelisib -0.007 | gandotinib -0.018 | tozasertib 0.12 | [7] 0.19 | doramapimod 0.13

ME2 (UniProt P23368)
UniProt P23368, sequence (P23368 whole entry, looked up): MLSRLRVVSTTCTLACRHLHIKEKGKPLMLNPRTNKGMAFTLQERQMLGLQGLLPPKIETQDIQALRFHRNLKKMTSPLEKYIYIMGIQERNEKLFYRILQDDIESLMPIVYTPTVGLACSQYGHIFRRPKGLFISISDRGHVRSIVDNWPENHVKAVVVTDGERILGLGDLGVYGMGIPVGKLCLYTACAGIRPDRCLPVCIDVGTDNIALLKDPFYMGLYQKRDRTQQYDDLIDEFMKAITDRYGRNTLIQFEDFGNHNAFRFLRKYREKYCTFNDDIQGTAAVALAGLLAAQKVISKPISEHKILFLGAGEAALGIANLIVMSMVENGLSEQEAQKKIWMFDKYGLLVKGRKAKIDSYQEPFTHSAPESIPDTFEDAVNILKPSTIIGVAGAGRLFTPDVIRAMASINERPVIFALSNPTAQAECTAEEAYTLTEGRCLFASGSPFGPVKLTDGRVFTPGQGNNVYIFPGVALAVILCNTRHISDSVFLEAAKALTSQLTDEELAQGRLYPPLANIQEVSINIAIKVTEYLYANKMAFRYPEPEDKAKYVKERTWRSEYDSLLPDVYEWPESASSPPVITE
active: crizotinib 0.282 | ispinesib 0.334
inactive: [1] -0.037 | filanesib 0.012 | zotarolimus -0.052 | idasanutlin 0.196 | alisertib 0.002 | [2] 0.076 | gefitinib 0.023 | [3] -0.046 | lapatinib -0.003 | pictilisib 0.056 | [4] -0.027 | [5] -0.048 | [6] 0.009 | duvelisib 0.043 | gandotinib -0.016 | tozasertib -0.001 | [7] -0.002 | doramapimod -0.016

MAGI1 (UniProt Q96QZ7)
inactive: [1] -0.031 | filanesib 0.053 | zotarolimus -0.044 | idasanutlin 0.084 | alisertib -0.01 | [2] 0.005 | gefitinib 0.042 | [3] -0.012 | lapatinib 0.01 | pictilisib 0.053 | [4] -0.006 | crizotinib -0.003 | [5] -0.053 | [6] 0.032 | duvelisib -0.013 | gandotinib 0.003 | tozasertib -0.03 | [7] 0.046 | doramapimod 0.024 | ispinesib -0.042

MIEN1 (UniProt Q9BRT3)
UniProt Q9BRT3, sequence (Q9BRT3 whole entry, looked up): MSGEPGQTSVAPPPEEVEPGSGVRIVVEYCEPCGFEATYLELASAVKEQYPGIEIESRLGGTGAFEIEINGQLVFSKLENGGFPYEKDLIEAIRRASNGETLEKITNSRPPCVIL
inactive: [1] -0.084 | filanesib 0.085 | zotarolimus 0.015 | idasanutlin -0.009 | alisertib 0.034 | [2] 0.061 | gefitinib 0.027 | [3] 0.001 | lapatinib -0.016 | pictilisib 0.001 | [4] 0.03 | crizotinib 0.152 | [6] -0.193 | duvelisib 0.208 | gandotinib 0.026 | tozasertib 0.12 | [7] 0.032 | doramapimod 0.029 | ispinesib 0.235
active: [5] 0.314

LUC7L2 (UniProt Q9Y383)
active: [6] -0.439
inactive: [1] 0.05 | filanesib 0.121 | zotarolimus 0.113 | idasanutlin 0.093 | alisertib -0.032 | [2] -0.048 | gefitinib -0.052 | [3] 0.008 | lapatinib 0.04 | pictilisib 0.095 | [4] -0.083 | crizotinib 0.02 | [5] 0.053 | duvelisib -0.002 | gandotinib 0.031 | tozasertib 0.065 | [7] 0.03 | doramapimod -0.03 | ispinesib 0.111

LTV1 (UniProt Q96GA3)
inactive: [1] -0.019 | filanesib 0.17 | zotarolimus 0.067 | idasanutlin 0.133 | alisertib -0.06 | [2] 0.022 | gefitinib -0.097 | [3] -0.095 | lapatinib 0.05 | pictilisib 0 | [4] 0.006 | crizotinib -0.143 | [5] -0.189 | [6] 0.294 | duvelisib -0.087 | gandotinib 0.199 | tozasertib 0.035 | [7] 0.009 | doramapimod 0.128 | ispinesib -0.271

MAD2L1 (UniProt Q13257)
UniProt Q13257, sequence (Q13257 whole entry, looked up): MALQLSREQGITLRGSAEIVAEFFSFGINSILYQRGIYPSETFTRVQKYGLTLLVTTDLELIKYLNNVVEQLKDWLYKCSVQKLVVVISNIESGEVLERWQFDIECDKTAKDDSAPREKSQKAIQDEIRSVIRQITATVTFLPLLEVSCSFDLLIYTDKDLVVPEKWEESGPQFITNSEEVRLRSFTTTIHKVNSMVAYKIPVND
inactive: [1] -0.024 | filanesib -0.042 | zotarolimus 0.034 | idasanutlin -0.12 | alisertib -0.003 | [2] 0.048 | gefitinib 0.008 | [3] 0.01 | lapatinib -0.064 | pictilisib 0.024 | [4] 0.02 | crizotinib -0.076 | [5] 0.092 | [6] -0.004 | duvelisib 0.024 | gandotinib -0.139 | tozasertib 0.101 | [7] 0.037 | doramapimod 0.034 | ispinesib -0.023

LMNB2 (UniProt Q03252)
inactive: [1] -0.023 | filanesib 0.1 | zotarolimus -0.064 | idasanutlin 0.099 | alisertib 0.004 | [2] -0.005 | gefitinib -0.001 | [3] 0.069 | lapatinib 0.059 | pictilisib 0.03 | [4] 0.007 | crizotinib 0.039 | [5] 0.179 | [6] 0.079 | duvelisib 0.072 | gandotinib -0.003 | tozasertib 0.03 | [7] 0.033 | doramapimod 0.019 | ispinesib 0.016

MAP4 (UniProt P27816)
inactive: [1] -0.002 | filanesib 0.022 | zotarolimus -0.029 | idasanutlin 0.028 | alisertib -0.034 | [2] -0.027 | gefitinib -0.019 | [3] -0.003 | lapatinib -0.002 | pictilisib -0.078 | [4] -0.004 | crizotinib 0.012 | [5] -0.025 | [6] -0.035 | duvelisib -0.03 | gandotinib 0.006 | tozasertib -0.023 | [7] -0.051 | doramapimod 0.008 | ispinesib -0.014

MARCKSL1 (UniProt P49006)
UniProt P49006, sequence (P49006 whole entry, looked up): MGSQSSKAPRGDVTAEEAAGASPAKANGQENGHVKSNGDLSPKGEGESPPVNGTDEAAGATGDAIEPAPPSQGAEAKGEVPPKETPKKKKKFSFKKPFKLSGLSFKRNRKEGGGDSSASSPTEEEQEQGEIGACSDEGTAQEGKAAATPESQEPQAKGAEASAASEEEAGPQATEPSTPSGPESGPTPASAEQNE
inactive: [1] -0.074 | filanesib 0.002 | zotarolimus -0.033 | idasanutlin -0.011 | alisertib -0.093 | [2] 0.073 | gefitinib -0.027 | [3] 0.028 | lapatinib -0.061 | pictilisib 0.026 | [4] 0.032 | crizotinib 0.09 | [5] -0.006 | [6] -0.094 | duvelisib 0.025 | gandotinib -0.006 | tozasertib -0.033 | [7] -0.074 | doramapimod -0.047 | ispinesib 0.071

KEAP1 (UniProt Q14145)
inactive: [1] 0.005 | filanesib 0.028 | zotarolimus 0.036 | idasanutlin -0.019 | alisertib -0.018 | [2] 0.005 | gefitinib 0.03 | [3] -0.066 | lapatinib 0.007 | pictilisib -0.02 | [4] 0.011 | crizotinib -0.077 | [5] -0.095 | [6] 0.111 | duvelisib 0.008 | gandotinib -0.176 | tozasertib 0.077 | [7] 0.049 | doramapimod 0.089 | ispinesib -0.102

MCU (UniProt Q8NE86)
UniProt Q8NE86, sequence (Q8NE86 whole entry, looked up): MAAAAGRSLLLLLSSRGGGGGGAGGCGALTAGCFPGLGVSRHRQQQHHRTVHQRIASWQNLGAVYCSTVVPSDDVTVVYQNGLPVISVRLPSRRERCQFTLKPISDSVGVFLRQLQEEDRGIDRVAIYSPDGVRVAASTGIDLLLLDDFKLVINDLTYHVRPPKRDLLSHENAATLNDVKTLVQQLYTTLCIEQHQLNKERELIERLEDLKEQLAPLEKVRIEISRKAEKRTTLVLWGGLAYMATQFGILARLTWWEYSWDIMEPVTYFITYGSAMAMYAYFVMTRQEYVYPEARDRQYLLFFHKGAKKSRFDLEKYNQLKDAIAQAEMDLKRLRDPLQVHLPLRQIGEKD
inactive: [1] -0.056 | filanesib -0.152 | zotarolimus 0.164 | idasanutlin -0.091 | alisertib -0.053 | [2] -0.053 | gefitinib -0.049 | [3] 0.054 | lapatinib -0.099 | pictilisib 0.09 | [4] -0.013 | crizotinib -0.159 | [5] 0.015 | [6] 0.001 | duvelisib 0.061 | gandotinib -0.172 | tozasertib -0.012 | [7] 0.054 | doramapimod -0.013 | ispinesib -0.1

IMMT isoform 2 (UniProt Q16891)
inactive: [1] 0.006 | filanesib -0.101 | zotarolimus -0.045 | idasanutlin 0.04 | alisertib -0.088 | [2] -0.25 | gefitinib -0.006 | [3] 0.017 | lapatinib -0.151 | pictilisib -0.238 | [4] -0.042 | crizotinib -0.152 | [5] 0.046 | [6] -0.115 | duvelisib -0.003 | gandotinib -0.075 | tozasertib -0.019 | [7] -0.087 | doramapimod -0.034 | ispinesib -0.031

LIMD1 (UniProt Q9UGP4)
UniProt Q9UGP4, sequence (Q9UGP4 whole entry, looked up): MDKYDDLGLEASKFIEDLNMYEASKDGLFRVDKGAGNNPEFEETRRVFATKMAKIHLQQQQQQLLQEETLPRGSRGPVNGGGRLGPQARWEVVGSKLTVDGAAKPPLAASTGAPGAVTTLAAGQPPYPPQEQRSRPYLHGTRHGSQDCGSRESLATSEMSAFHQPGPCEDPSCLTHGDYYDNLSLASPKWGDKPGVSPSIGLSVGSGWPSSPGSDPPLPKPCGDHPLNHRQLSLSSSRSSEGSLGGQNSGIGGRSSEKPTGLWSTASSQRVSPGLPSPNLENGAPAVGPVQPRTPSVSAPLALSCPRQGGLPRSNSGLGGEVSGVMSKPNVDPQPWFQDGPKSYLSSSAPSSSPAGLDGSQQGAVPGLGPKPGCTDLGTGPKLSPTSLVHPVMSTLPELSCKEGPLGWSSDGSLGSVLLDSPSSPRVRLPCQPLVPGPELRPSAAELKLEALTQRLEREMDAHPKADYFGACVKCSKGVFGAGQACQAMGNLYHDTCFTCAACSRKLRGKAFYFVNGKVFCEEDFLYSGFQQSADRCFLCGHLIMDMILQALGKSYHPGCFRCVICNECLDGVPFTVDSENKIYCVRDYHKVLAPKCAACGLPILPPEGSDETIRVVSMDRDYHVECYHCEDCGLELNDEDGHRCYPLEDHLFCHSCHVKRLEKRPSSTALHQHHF
inactive: [1] 0.027 | filanesib -0.007 | zotarolimus 0.028 | idasanutlin 0.028 | alisertib -0.059 | [2] 0 | gefitinib -0.078 | [3] -0.01 | lapatinib 0.06 | pictilisib -0.043 | [4] -0.03 | crizotinib 0.005 | [5] -0.007 | [6] -0.071 | duvelisib -0.032 | gandotinib 0.011 | tozasertib 0.039 | [7] 0.042 | doramapimod -0.01 | ispinesib 0.008

LTN1 isoform 3 (UniProt O94822)
UniProt O94822, sequence (O94822 whole entry, looked up): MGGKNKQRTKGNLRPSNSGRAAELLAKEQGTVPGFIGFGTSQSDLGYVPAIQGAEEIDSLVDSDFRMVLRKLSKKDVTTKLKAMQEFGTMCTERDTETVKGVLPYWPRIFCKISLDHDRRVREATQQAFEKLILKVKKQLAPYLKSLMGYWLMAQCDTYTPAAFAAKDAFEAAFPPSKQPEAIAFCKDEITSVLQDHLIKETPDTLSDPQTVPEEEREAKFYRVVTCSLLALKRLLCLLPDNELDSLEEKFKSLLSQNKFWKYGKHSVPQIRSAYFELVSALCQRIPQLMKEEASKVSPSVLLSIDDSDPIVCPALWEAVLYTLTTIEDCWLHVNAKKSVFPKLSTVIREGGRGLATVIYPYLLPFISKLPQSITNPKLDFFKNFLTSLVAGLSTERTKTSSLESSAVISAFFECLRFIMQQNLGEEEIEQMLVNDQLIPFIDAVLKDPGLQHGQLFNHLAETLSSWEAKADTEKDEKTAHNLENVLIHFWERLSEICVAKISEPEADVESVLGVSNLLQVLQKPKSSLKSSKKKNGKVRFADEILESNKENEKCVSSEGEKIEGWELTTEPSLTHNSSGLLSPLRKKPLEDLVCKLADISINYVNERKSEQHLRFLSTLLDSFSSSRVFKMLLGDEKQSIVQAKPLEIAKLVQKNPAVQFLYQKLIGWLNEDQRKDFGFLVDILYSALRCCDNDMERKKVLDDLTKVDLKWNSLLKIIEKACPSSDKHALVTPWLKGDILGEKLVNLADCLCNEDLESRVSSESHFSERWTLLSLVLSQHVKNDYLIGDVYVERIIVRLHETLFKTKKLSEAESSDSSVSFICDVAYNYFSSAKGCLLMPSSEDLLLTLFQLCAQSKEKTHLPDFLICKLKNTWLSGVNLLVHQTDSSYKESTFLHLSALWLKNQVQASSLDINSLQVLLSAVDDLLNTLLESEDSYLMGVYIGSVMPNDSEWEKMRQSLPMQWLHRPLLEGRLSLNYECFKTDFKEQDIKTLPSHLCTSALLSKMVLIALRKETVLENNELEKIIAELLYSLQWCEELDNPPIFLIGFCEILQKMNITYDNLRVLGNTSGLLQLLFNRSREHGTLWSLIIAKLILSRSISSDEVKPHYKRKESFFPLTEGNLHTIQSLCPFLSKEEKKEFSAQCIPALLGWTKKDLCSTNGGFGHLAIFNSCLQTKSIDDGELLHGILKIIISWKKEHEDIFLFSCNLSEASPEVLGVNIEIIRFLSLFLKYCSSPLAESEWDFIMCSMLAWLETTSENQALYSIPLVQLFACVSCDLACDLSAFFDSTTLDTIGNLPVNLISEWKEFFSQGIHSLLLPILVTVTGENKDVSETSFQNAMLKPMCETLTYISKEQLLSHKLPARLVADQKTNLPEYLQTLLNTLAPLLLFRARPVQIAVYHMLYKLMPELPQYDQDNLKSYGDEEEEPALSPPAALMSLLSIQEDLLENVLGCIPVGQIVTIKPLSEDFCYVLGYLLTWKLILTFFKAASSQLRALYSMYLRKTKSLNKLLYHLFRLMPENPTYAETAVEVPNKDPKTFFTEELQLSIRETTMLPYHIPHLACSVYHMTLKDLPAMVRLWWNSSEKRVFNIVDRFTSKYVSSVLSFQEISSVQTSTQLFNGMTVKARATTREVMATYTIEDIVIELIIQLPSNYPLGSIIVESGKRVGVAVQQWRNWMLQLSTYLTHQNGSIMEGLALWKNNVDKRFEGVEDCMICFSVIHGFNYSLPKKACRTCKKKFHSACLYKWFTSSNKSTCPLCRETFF
inactive: [1] 0 | filanesib -0.009 | zotarolimus 0.039 | idasanutlin -0.136 | alisertib 0.01 | [2] 0.04 | gefitinib -0.04 | [3] -0.108 | lapatinib -0.029 | pictilisib -0.157 | [4] -0.049 | crizotinib -0.136 | [5] -0.077 | [6] 0.128 | duvelisib -0.05 | gandotinib -0.234 | tozasertib 0.012 | [7] 0.11 | doramapimod 0.021 | ispinesib -0.229

KPNA1 (UniProt P52294)
inactive: [1] -0.115 | filanesib 0.072 | zotarolimus 0.065 | idasanutlin 0.019 | alisertib 0.078 | [2] 0.083 | gefitinib 0.011 | [3] -0.042 | lapatinib 0.01 | pictilisib 0.094 | [4] -0.021 | crizotinib -0.169 | [5] -0.029 | [6] 0.084 | duvelisib 0.047 | gandotinib 0.01 | tozasertib 0.075 | [7] -0.008 | doramapimod 0.062 | ispinesib -0.012
